{"source": "the supplement of paper PMC10121225", "note": "Structures can show the parent of a compound that is named as a salt.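 Note: immunostained co-cultures imaged by high-content microscopy, Z-score per plate against mean and SD of 0.1% DMSO wells, compounds added on differentiation day 18, analysed day 21.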"}
{"test_system": "hN + hpA co-culture (H1 iNGN2 human neurons + human primary astrocytes)", "test": "presynaptic density (SYNAPSIN1 puncta per MAP2 neurite area), Z-score vs DMSO controls; higher = more presynaptic puncta (synapse-promoting)", "details": "3 µM; 72 h"}
{"compound": "NC(=O)c1ncn([C@@H]2O[C@H](CO)[C@@H](O)[C@H]2O)c1N", "presynaptic density (Z-score)": 0.26}
{"compound": "Cc1[nH]c(/C=C2\\C(=O)Nc3ccc(S(=O)(=O)Cc4c(Cl)cccc4Cl)cc32)c(C)c1C(=O)N1CCC[C@@H]1CN1CCCC1", "presynaptic density (Z-score)": -4.53}
{"compound": "O=C(NCCN1CCOCC1)c1ccc(Cl)cc1", "presynaptic density (Z-score)": 0.253}
{"compound": "COc1cccc(C=NCCN=Cc2cccc(OC)c2[O-])c1[O-].[Cl-].[Mn+3]", "presynaptic density (Z-score)": -0.63}
{"compound": "Cc1cnc(-c2cc(N3CCN(C(=O)CCS(C)(=O)=O)CC3)ncc2Cl)c(C)c1", "presynaptic density (Z-score)": -1.22}
{"compound": "CCOC(=O)C1=C(COCCN)NC(C)=C(C(=O)OC)C1c1ccccc1Cl", "note": "(centres undefined)", "presynaptic density (Z-score)": -1.97}
{"compound": "O=c1ncn2nc(Sc3ccc(F)cc3F)ccc2c1-c1c(Cl)cccc1Cl", "presynaptic density (Z-score)": 0.626}
{"compound": "Cc1cc(Nc2cc(N3CCN(C)CC3)nc(Sc3ccc(NC(=O)C4CC4)cc3)n2)n[nH]1", "presynaptic density (Z-score)": -2.31}
{"compound": "COc1ccc2cc(-c3nc(-c4ccc([S+](C)[O-])cc4)[nH]c3-c3ccncc3)ccc2c1", "note": "(centres undefined) [Tie2 kinase inhibitor]", "presynaptic density (Z-score)": -0.787}
{"compound": "OCCOc1ccc(/C(=C(/CCCl)c2ccccc2)c2ccccc2)cc1", "note": "[Ospemifene]", "presynaptic density (Z-score)": -0.588}
{"compound": "Nc1nc(N)c2nc(-c3ccccc3)c(N)nc2n1", "note": "[Triamterene]", "presynaptic density (Z-score)": -0.407}
{"compound": "CCC(CC)CC1(C(=O)Nc2ccccc2SC(=O)C(C)C)CCCCC1", "note": "[Dalcetrapib (JTT-705]", "presynaptic density (Z-score)": -0.463}
{"compound": "C[C@H](NCc1ccc(OCc2cccc(F)c2)cc1)C(N)=O", "note": "[Safinamide Mesylate]", "presynaptic density (Z-score)": -0.055}
{"compound": "CC(=O)c1c(C)c2cnc(Nc3ccc(N4CCNCC4)cn3)nc2n(C2CCCC2)c1=O", "presynaptic density (Z-score)": -0.609}
{"compound": "Cc1[nH]c(/C=C2\\C(=O)Nc3ccc(S(=O)(=O)N(C)c4cccc(Cl)c4)cc32)c(C)c1C(=O)N1CCN(C)CC1", "presynaptic density (Z-score)": 0.365}
{"compound": "Cc1cn(-c2cc(NC(=O)c3ccc(C)c(Nc4nccc(-c5cccnc5)n4)c3)cc(C(F)(F)F)c2)cn1", "note": "[Nilotinib (AMN 107 or Tasigna)]", "presynaptic density (Z-score)": -1.02}
{"compound": "Cc1nc(C(=O)NCC(=O)O)c(O)c2ccc(Oc3ccccc3)cc12", "presynaptic density (Z-score)": 0.792}
{"compound": "CC(=O)O[C@]1(C(C)=O)CC[C@H]2[C@@H]3C=C(Cl)C4=CC(=O)[C@@H]5C[C@@H]5[C@]4(C)[C@H]3CC[C@@]21C", "note": "[Cyproterone acetate]", "presynaptic density (Z-score)": -0.989}
{"compound": "COc1cc(OC2CCN(C)CC2)ccc1Nc1ncc2c(n1)n(C1CCCC1)c(=O)n2C", "presynaptic density (Z-score)": -0.583}
{"compound": "COc1ccc([C@]2(C#N)CC[C@@H](C(=O)O)CC2)cc1OC1CCCC1", "note": "[Cilomilast]", "presynaptic density (Z-score)": -0.137}
{"compound": "Cc1c(Cc2ccc3ccccc3n2)c2cc(F)ccc2n1CC(=O)O", "presynaptic density (Z-score)": -1.02}
{"compound": "CNC(=O)c1ccc(N2C(=S)N(c3ccc(C#N)c(C(F)(F)F)c3)C(=O)C2(C)C)cc1F", "note": "[Enzalutamide (MDV3100)]", "presynaptic density (Z-score)": 0.664}
{"compound": "O=S(=O)(c1ccccc1)c1cnc2c(N3CCNCC3)cccc2c1", "presynaptic density (Z-score)": -0.943}
{"compound": "C[C@@H](NCCCc1cccc(C(F)(F)F)c1)c1cccc2ccccc12", "note": "[Cinacalcet HCl]", "presynaptic density (Z-score)": -1.05}
{"compound": "COc1ccc(CNCc2cccc3ccccc23)cc1", "presynaptic density (Z-score)": -1.02}
{"compound": "O=C1NC(=O)/C(=C/c2ccc(-c3ccc(F)cc3O)o2)S1", "presynaptic density (Z-score)": 0.652}
{"compound": "CC(C)(C)c1cc(/C=C(\\C#N)C(N)=S)cc(C(C)(C)C)c1O", "note": "[Tyrphostin AG 879]", "presynaptic density (Z-score)": -0.121}
{"compound": "NC(=O)c1cccc(-c2cc(Nc3ccc(OC(F)(F)F)cc3)ncn2)c1", "presynaptic density (Z-score)": -1.31}
{"compound": "COc1ccc(C2CNC(=O)C2)cc1OC1CCCC1", "note": "(centres undefined) [Rolipram]", "presynaptic density (Z-score)": -0.353}
{"compound": "C[C@@H](O[C@H]1OCCN(Cc2n[nH]c(=O)[nH]2)[C@H]1c1ccc(F)cc1)c1cc(C(F)(F)F)cc(C(F)(F)F)c1", "note": "[Aprepitant]", "presynaptic density (Z-score)": 0.895}
{"compound": "COc1ccc2cccc(CCNC(C)=O)c2c1", "note": "[Agomelatine]", "presynaptic density (Z-score)": -0.284}
{"compound": "C[C@@H](c1ncncc1F)[C@](O)(Cn1cncn1)c1ccc(F)cc1F", "presynaptic density (Z-score)": 0.265}
{"compound": "CCc1cccc2c3c([nH]c12)C(CC)(CC(=O)O)OCC3", "note": "(centres undefined) [Etodolac]", "presynaptic density (Z-score)": -1.87}
{"compound": "CCc1c(C(=O)NCCc2ccc(N3CCCCC3)cc2)[nH]c2ccc(Cl)cc12", "presynaptic density (Z-score)": -0.684}
{"compound": "FC(F)(F)c1ccc(/C=C/c2nc(COc3ccc(CCCCn4ccnn4)cc3)co2)cc1", "note": "[Mubritinib (TAK 165)]", "presynaptic density (Z-score)": -3.36}
{"compound": "O=C(NNc1ccccc1)c1ccncc1", "presynaptic density (Z-score)": -0.884}
{"compound": "COc1ccc(CC(C)NCC(O)c2ccc(O)c(NC=O)c2)cc1", "note": "(centres undefined)", "presynaptic density (Z-score)": 0.254}
{"compound": "O=C(Nc1ccncc1)c1cc([N+](=O)[O-])ccc1Cl", "note": "[2-Chloro-5-nitro-N-4-pyridinylbenzamide]", "presynaptic density (Z-score)": 0.702}
{"compound": "NC(=O)Nc1cc(-c2cccc(F)c2)sc1C(=O)N[C@H]1CCCNC1", "presynaptic density (Z-score)": 0.58}
